In all, about 190,000 compounds went through this assay and about 400 (0.21%) were called active. Not shown: some 2% with an inconclusive outcome.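 How the source made its calls: active means percent activity GTP binding at least 20 points away from the 100% baseline, either down as inhibitor or up as activator; inconclusive means compound flagged as likely green fluorescent from well-wide comparison; inactive means the rest.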 This excerpt belongs to a sample that is enriched for actives.
Biological target: Cell division control protein 42 homolog (Homo sapiens) (UniProt P60953)
Sequence (P60953 whole entry, looked up): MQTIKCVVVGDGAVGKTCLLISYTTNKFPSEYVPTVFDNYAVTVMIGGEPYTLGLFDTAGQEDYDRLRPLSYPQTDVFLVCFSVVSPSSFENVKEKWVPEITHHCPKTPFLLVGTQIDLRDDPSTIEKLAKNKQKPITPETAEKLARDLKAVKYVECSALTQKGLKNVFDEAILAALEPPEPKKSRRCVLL
Assay: wildtype Cdc42 fluorescent GTP binding changes, either direction – biochemical, multiplex bead flow cytometry, Bodipy-GTP, primary screen (AID 761);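 further: median bead fluorescence of bound Bodipy-FL-GTP at 100 nM; 0% = excess unlabeled GTP control and 100% = no compound control; below 100% means less GTP binding so inhibitor and above means activator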
Details: GST-Cdc42 beads, at 10 µM, actives lie on both sides

Percent activity (GTP binding), active:
O=C(O)/C=C/c1cn(Cc2ccccc2)nc1-c1cccs1 135% [activator]
CSc1nsc(SC)c1NC(=O)OC1CCCCC1 35%
Nc1[nH]c(=S)nc2nc(-c3ccccc3)c(-c3ccccc3)nc12 78%
CCOC(=O)c1nc(Nc2ccc(C(=O)OC)cc2)c2ccccc2n1 74%

Percent activity (GTP binding), inactive:
CSc1nc2nc(-c3cccc(C(F)(F)F)c3)ccn2n1 93%
CN1CCN(c2nc(Nc3ccc(O)cc3)nc3ccccc23)CC1 95%
CCOC(=O)CSc1nc2c(sc(=S)n2CCc2ccccc2)c(=O)n1Cc1ccco1 99%
COc1ccc(C(C)=O)cc1CSc1nc2nc(C)cc(C)n2n1 96%
Cc1ccccc1OCCOc1ccc([N+](=O)[O-])cc1/C=N/n1cnnc1 95%
Cc1cc(C)cc(NC(=O)Cn2cnc3c(nnn3Cc3ccc(F)cc3)c2=O)c1 93%
COc1ccccc1CN(C)c1nnnn1-c1ccccc1 102%
CCOC(=O)c1ccccc1NC(=O)CSc1nc2ccccc2c(=O)[nH]1 92%
Cc1ccccc1NC(=S)NNC(=O)c1cccc(Br)c1 91%
CCOC(=O)c1ccc(N/C(=N/S(=O)(=O)c2ccccc2)c2ccccc2)cc1 98%
CCCCn1c(=O)c(C(C)=O)c(O)c2ccccc21 96%
COc1ccc(NC(=O)c2c(SC)nsc2SC)cc1 105%
CC1(C)C(c2cccs2)=[N+]([O-])C2(CCCCC2=O)N1O (stereo not drawn) 99%
O=C(O)c1n[nH]nc1-c1ccccc1 99%
Cc1nnc(N/N=C/C2CC=CCC2)[nH]c1=O (stereo not drawn) 96%
COc1ccc(-c2nc3cnccn3c2NC(C)(C)CC(C)(C)C)cc1O 101%
O=C(Nc1ccc2c(c1)CCC2)c1ccc(Br)s1 98%
O=C(Nc1ccc([N+](=O)[O-])cc1)C1CC12CCC2 (stereo not drawn) 96%
CC(=O)N/N=C/c1cc2c(cc1[N+](=O)[O-])OCO2 97%
COC(=O)C1=CN(Cc2ccc(OC)c(OC)c2)C=C(C(=O)OC)C1c1cccs1 99%
Cn1c(N)c(C(=O)COC(=O)/C=C/c2ccc(OC(F)F)cc2)c(=O)n(C)c1=O 94%
CCCNCc1cc(OCC)c(OCC(=O)Nc2ccccc2)cc1Br 96%
COc1ccccc1CNC(=O)c1cc(=O)c2ccccc2o1 96%
O=C(Cc1ccc(F)cc1)N1CCN=C1SCc1cccc([N+](=O)[O-])c1 96%
CCC(C)(C)NC(=O)C(c1cccc(OC)c1OC)N(CC(C)C)C(=O)CCC(=O)Nc1cc(C)on1 (stereo not drawn) 99%
S=C(Nc1cccc(Br)c1)N1CCn2cccc2C1c1cccnc1 (stereo not drawn) 96%
CCNC(=O)COC(=O)CCNC(=O)c1cccc(C)c1 102%
Cc1cc(NC(=O)CN2C(=O)NC(C)(CCc3ccccc3)C2=O)no1 (stereo not drawn) 96%
Cc1cc(NC(=O)CSc2nccn2-c2ccc([N+](=O)[O-])cc2)no1 96%
c1ccc(-n2nnnc2-c2cccnc2)cc1 95%
CN(CC(=O)Nc1ccccc1[N+](=O)[O-])Cc1ccc(Br)cc1 98%
COc1ccc(CN(C)Cc2nc3cc(OC)c(OC)cc3c(=O)[nH]2)c(OC)c1 105%
C=CCn1c(CCNC(=O)c2ccccc2F)nnc1SCC(=O)Nc1ccc(OC)cc1 96%
Fc1cccc(Cc2noc(CN3CCN(c4cnccn4)CC3)n2)c1 101%
O=C(COC(=O)c1ccccc1)Nc1cccc(S(=O)(=O)N2CCOCC2)c1 96%
O=C(CCl)N(Cc1cccc([N+](=O)[O-])c1)c1cccc(Cl)c1 96%
O=C(c1ccccc1Cl)N(Cc1ccccc1F)N1C(=O)CCCC1=O 98%
COc1cccc(OC)c1C(=O)OCC(=O)/C(C#N)=C(\C)N 95%
COCCN(CCOC)S(=O)(=O)c1ccc(C(=O)Nc2nc3c(s2)CCc2ccccc2-3)cc1 107%
CC(=O)c1ccc(NC(=O)C(C)N(C)CC(=O)Nc2ccccc2Cl)cc1 (stereo not drawn) 98%
CCOC(=O)c1ccccc1NC(=S)N1CCC(C(N)=O)CC1 97%
CCS(=O)(=O)c1ccc(C(=O)NC)c(Cl)c1Cl 91%
O=C(Nc1ccc(Cl)cc1)C1c2cccc[n+]2CC(=O)N1Cc1ccc2c(c1)OCO2 (stereo not drawn) 99%
CN(c1ccccc1)S(=O)(=O)c1ccc(Cl)c(C(=O)OCC(=O)N2CCOCC2)c1 96%
